Data on 47 molecules can be found in PubChem BioAssay AID686996 (Broad Institute, 2013).

About 1,900 (0.54%) of roughly 350,000 compounds were called active.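 The calls were made as follows: active = mean inhibition across replicates at least about 35%, with every replicate also reaching that limit (limit read from the data); inconclusive = only one of the two criteria met; inactive = neither criterion met.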 This excerpt belongs to a sample that is enriched for actives.

Caspase-6 (Homo sapiens), sequence (P55212 24-179 limits assumed): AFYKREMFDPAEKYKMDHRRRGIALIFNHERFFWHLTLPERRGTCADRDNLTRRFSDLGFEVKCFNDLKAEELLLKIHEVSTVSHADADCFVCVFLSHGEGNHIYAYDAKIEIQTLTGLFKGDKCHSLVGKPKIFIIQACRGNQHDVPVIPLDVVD
Caspase-6 (Homo sapiens), sequence (P55212 194-293 limits assumed): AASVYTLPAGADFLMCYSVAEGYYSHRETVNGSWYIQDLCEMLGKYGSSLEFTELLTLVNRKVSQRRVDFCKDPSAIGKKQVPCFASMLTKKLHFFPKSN

This test has as its target Caspase-6 (Homo sapiens) (UniProt P55212). The test is described as follows: inhibition of CASP6 peptide cleavage – biochemical, VEID-R110 fluorescence, single point, set 2, primary screen (AID 686996).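 Also: 0% = median of neutral control wells and 100% = no fluorescence left.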 The settings on record: purified caspase-6, Z-VEID-R110 cleavage fluorescence; at 12.5 µM; hits give high values.
A word on the inhibition: it is the relative decrease from the control value, in per cent. In the case of `C[C@@H]1CN([C@@H](C)CO)C(=O)c2cc(NC(=O)Nc3cccc4ccccc34)ccc2O[C@@H]1CN(C)C(=O)NC1CCCCC1`, the inhibition was 0.662% (inactive).

Take `C[C@@H]1CN([C@H](C)CO)C(=O)c2cc(-c3cccc(C(=O)N(C)C)c3)cnc2O[C@H]1CN(C)S(=O)(=O)c1ccc(F)cc1`: the inhibition is 1.95% (inactive).

As to `COc1ccc(Cl)cc1NC(=O)CCS(=O)(=O)c1cc2c(cc1C)NC(=O)CO2`, the inhibition is 0.689% (inactive).

As for `Cn1c2c(c(=O)n(C)c1=O)C(c1cccc(F)c1)C(C#N)=C(N)O2` (configuration not stated), the inhibition is 1.86% (inactive).

On to `CCC(=O)N1[C@H](C(=O)NC2CCC2)[C@@H](CO)[C@@H]2Cn3c(cccc3=O)[C@@H]21`, for which the inhibition was 0.371% (inactive).

For the molecule `Cc1noc(C)c1NC(=O)N(C)C[C@@H]1Oc2ccc(NS(C)(=O)=O)cc2C(=O)N([C@@H](C)CO)C[C@@H]1C`, the inhibition was 3.77% (inactive).

Regarding `CCOc1ccccc1NC(=O)Cc1cccs1`, the inhibition is 39.6% (active).

On to `COC(=O)C(=Nc1ccccc1)/C(C(=O)C(=O)N(C)c1ccccc1)=C(\O)c1ccc(Cl)cc1`, for which the inhibition was 40.1% (active).

For `N#Cc1c(C(F)(F)F)cc(-c2ccc(Cl)cc2)nc1SCC(=O)O`, the inhibition is -2.92% (inactive).

For the molecule `CCOC(CNC(=O)C1CCN(S(=O)(=O)c2ccc3nc4c(c(C(=O)O)c3c2)CC(C)CC4)CC1)OCC` (configuration not stated), the inhibition is 33.4% (inactive).

In the case of `COc1cccc(/C=C2\SC(=S)N(CCCC(=O)N3CCOCC3)C2=O)c1`, the inhibition was -1.77% (inactive).

`COC(=O)C[C@@H]1CC[C@@H]2[C@@H](COc3ccc(NC(=O)C4CCOCC4)cc3C(=O)N2C)O1`: the inhibition was -2.32% (inactive).

On to `O=C(Cc1ccc(Br)cc1)NCCc1ccccc1`, for which the inhibition was 0.216% (inactive).

For the molecule `CC1(C(=O)Nc2ccc3c(c2)OCCO3)CN(S(C)(=O)=O)CC(=O)N1Cc1cccc(F)c1` (configuration not stated), the inhibition is 1.36% (inactive).

On to `COc1ccc(C#Cc2cccc(-c3nc(C(=O)O)cc4c3[C@@H](CCO)N(S(=O)C(C)(C)C)C4)c2)cc1OC` (some centres not stated), for which the inhibition was 35.2% (active).

For the molecule `CO[C@H]1CN(C)C(=O)c2ccc(NS(=O)(=O)c3ccccc3)cc2OC[C@H](C)N(Cc2nccs2)C[C@@H]1C`, the inhibition is 0.023% (inactive).

As for `COc1ccc(S(=O)(=O)Nc2ccc3c(c2)CC(=O)N([C@@H](C)CO)C[C@@H](C)[C@@H](CN(C)C)O3)cc1`, the inhibition is 2.95% (inactive).

For `Cc1noc(C)c1S(=O)(=O)N(C)C[C@@H]1Oc2ccc(NC(=O)Cn3cnnn3)cc2CC(=O)N([C@@H](C)CO)C[C@@H]1C`, the inhibition was 2.4% (inactive).

Consider `O=C(Nc1nc2ccc([N+](=O)[O-])cc2s1)c1ccncc1`, for which the inhibition is 65.7% (active).

Regarding `O=C(NCC[C@H]1CC[C@H](NS(=O)(=O)c2cccc(F)c2)[C@H](CO)O1)C1CCCCC1`, the inhibition is -1.12% (inactive).

`O=C(C[C@H]1CC[C@@H]2[C@H](COC[C@@H](O)CN2C(=O)Nc2cccc(F)c2)O1)NCc1ccccc1F`: the inhibition was 0.624% (inactive).

As to `O=S(=O)(Nc1ccccc1Cl)c1cccc2nsnc12`, the inhibition is 51.3% (active).

As to `Cc1cc(/C=C2\SC(=O)N(C)C2=O)c(C)n1-c1cccc(C(=O)O)c1`, the inhibition was 39.2% (active).

Turning to `C[C@@H]1CN([C@H](C)CO)C(=O)c2c(c3ccccc3n2C)-c2ccccc2CO[C@H]1CN(C)S(=O)(=O)c1ccccc1F`, the inhibition is -0.557% (inactive).

On to `C[C@@H]1CN([C@@H](C)CO)C(=O)Cc2cc(NS(C)(=O)=O)ccc2O[C@H]1CN(C)C(=O)Nc1ccccc1`, for which the inhibition is 2.54% (inactive).

`CC1CCCN(C(=O)c2cc(-c3ccco3)nc3ccccc23)C1` (configuration not stated): the inhibition is 2.88% (inactive).

`C[C@H]1CN([C@@H](C)CO)S(=O)(=O)c2ccc(C#Cc3ccccc3)cc2O[C@@H]1CN(C)C(=O)C1CC1`: the inhibition is 2.82% (inactive).

Consider `COc1ccccc1NC(=O)N1C[C@H](O)COC[C@H]2O[C@H](CC(=O)NCCc3ccccc3)CC[C@@H]21`, for which the inhibition is 1.79% (inactive).

For `O=C(NC[C@@H]1N[C@@H](CO)[C@H]1c1ccc(-c2cccnc2)cc1)c1cccc(F)c1`, the inhibition is 0.599% (inactive).

Regarding `C[C@H](CO)N1C[C@H](C)[C@H](CN(C)C(=O)C2CCC2)Oc2ncc(C#CCc3ccccc3)cc2C1=O`, the inhibition was -2.13% (inactive).

As for `O=S(=O)(c1cc(Cl)ccc1Cl)N1CCN(Cc2ccco2)CC1`, the inhibition was 4.43% (inactive).

Consider `CCNC(=O)C[C@@H]1CC[C@H]2[C@@H](COc3ccc(NC(=O)NC(C)C)cc3C(=O)N2C)O1`, for which the inhibition was 0.619% (inactive).

On to `COc1ccccc1-c1nnc(NC(=O)c2cccc(N3C(=O)CCC3=O)c2)o1`, for which the inhibition was 6.24% (inactive).

For `O=C(Nc1ccc2c(c1)OCO2)C1CC1(Cl)Cl` (configuration not stated), the inhibition was -1.32% (inactive).

Take `O=C(O)CCn1c(O)c(C=C2N=c3ccccc3=N2)sc1=S`: the inhibition was 35.5% (active).

On to `CC=Cc1ccc2n(c1=O)C[C@@H]1[C@@H](CO)[C@H](C(=O)NCCc3ccccc3)N(C(C)=O)[C@H]21` (mixture of isomers), for which the inhibition is 61.2% (active).

As for `C[C@@H]1CN([C@@H](C)CO)C(=O)c2cc(C#CC3CC3)cnc2O[C@@H]1CN(C)C(=O)Cc1ccccn1`, the inhibition was 0.481% (inactive).

As for `CN(c1ccccc1)S(=O)(=O)c1cccc(NC(=O)Cc2ccc(Cl)cc2)c1`, the inhibition is -0.727% (inactive).

Turning to `CC(C(=O)Nc1ccc(O)c(C(=O)O)c1)N1C(=O)/C(=C/c2cccs2)SC1=S` (configuration not stated), the inhibition was 27.5% (inactive).

In the case of `Cc1nnc(SCC(=O)Nc2ccc(S(=O)(=O)Nc3ccc(Cl)nn3)cc2)s1`, the inhibition is 35.3% (active).

Consider `COc1ccc(CN(C)C[C@@H]2Oc3ccc(NC(=O)Nc4ccc(F)cc4)cc3CC(=O)N([C@@H](C)CO)C[C@H]2C)cc1`, for which the inhibition was 3.48% (inactive).

Regarding `COC(=O)c1cccc(NC(=O)c2cccc(N3C(=O)CCC3=O)c2)c1`, the inhibition was 45% (active).

As to `COc1ccc2c3c(n(C)c2c1)[C@H](CO)N(CC1CCCCC1)CC31CCN(Cc2nccs2)CC1`, the inhibition is -2.93% (inactive).

Consider `COCCNC(=O)Nc1ccc2nc(-c3ccco3)c(-c3ccco3)nc2c1`, for which the inhibition was 79.9% (active).

In the case of `C[C@H]1CCCCO[C@H](CN(C)C(=O)Nc2ccccc2)[C@@H](C)CN([C@@H](C)CO)C(=O)c2cc(NC(=O)c3ccncc3)ccc2O1`, the inhibition is -0.544% (inactive).

As to `COc1ccc(OC)c(NC(=O)Cc2cccs2)c1`, the inhibition is 25.5% (inactive).

For `CCC(=O)N1CCCCN2[C@H](C1)[C@@H](c1ccc(C#CCOC)cc1)[C@@H]2CO`, the inhibition was -1.73% (inactive).
